# Screening data as filed in PubChem.
# 3CLpro inhibitor: SARS-CoV 3CLpro protease inhibition. P0C6X7. recombinant SARS-CoV 3CLpro, quenched FRET peptide cleavage. inhibition, % at 6 µM. 290,000 compounds, 0.14% hits; in the data active = inhibition above about 12%
# BH1578 lux ind: induces V. cholerae light production without autoinducers. activation, % at 18.7 µM. V. cholerae BH1578 lux reporter, luminescence, 6 h. 350,000 compounds, 0.16% hits. AID 588436; in the data active = activation mostly above about 9.7%, no sharp cut-off
# VHR inh abs: inhibitors of human VHR1 phosphatase (DUSP3); recombinant VHR phosphatase, pNPP absorbance; 290,000 compounds, 0.52% hits; inhibition, % at 13.3 µM; in the data active = inhibition above about 50%
# Target sequence (P51452 whole entry, looked up): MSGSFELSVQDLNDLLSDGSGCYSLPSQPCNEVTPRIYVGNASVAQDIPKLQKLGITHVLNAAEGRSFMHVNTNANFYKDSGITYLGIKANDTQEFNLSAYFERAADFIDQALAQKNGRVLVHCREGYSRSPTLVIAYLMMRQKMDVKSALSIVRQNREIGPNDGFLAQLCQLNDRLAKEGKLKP
# BJeLR viability: BJeLR cell viability loss | 300,000 compounds, 0.17% hits | AID 1554 | BJeLR (HRASV12) viability, CellTiter-Glo ATP luminescence, 48 h | inhibition, % (no concentration beside the values); in the data active = inhibition above about 50%
# PfHsp40 rescue: restores yeast growth despite PfHsp40 toxicity. growth rescue, % at 12.5 µM. S. cerevisiae expressing PfHsp40, growth rescue, ATP luminescence. 340,000 compounds, 0.68% hits; in the data active = growth rescue above about 28%, passing the limit was not always enough;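 also: yeast W303a lacking pdr1 and pdr3 grown in galactose medium; growth measured after three days at 30 °C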
# MazF activator: increases E. coli MazEF RNase cleavage of RNA. P0AE70. FAM/BHQ RNA-DNA oligo cleavage fluorescence, 5 h. activation, % at 20 µM. 350,000 compounds, 0.32% hits. AID 504720; in the data active = activation above about 50%
# Target sequence (P0AE70 whole entry, looked up): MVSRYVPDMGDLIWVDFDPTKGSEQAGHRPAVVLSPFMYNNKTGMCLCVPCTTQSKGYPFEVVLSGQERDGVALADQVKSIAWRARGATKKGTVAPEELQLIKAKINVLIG
# Hits are given with their value; . = inactive; / = no result shown. Hits are enriched below; roughly 1.7% of the tested compounds scored in any of these assays.
SMILES,3CLpro inhibitor,BH1578 lux ind,VHR inh abs,BJeLR viability,PfHsp40 rescue,MazF activator
Fc1ccc(NC(=S)Nc2cccc3cnccc23)cc1,.,.,.,.,.,.
CCOC(=O)c1ccc(-c2ccc(C3Nc4ccccc4C(=O)N3O)o2)cc1 (configuration not stated),.,.,.,.,364,.
Oc1sc(C=Nc2ccccc2)c2ccccc12,.,.,.,.,.,140
COc1ccc(-c2ncncc2-c2csc(C)n2)c(O)c1OC,.,.,.,.,.,.
O/N=C/c1cccc[n+]1CCCCCC[n+]1ccccc1/C=N/O,.,.,60,.,.,.
CCOCCCNC(=O)c1cc2cc3cc(OC)ccc3nc2o1,.,.,53,.,.,.
O=c1cc(CO)oc(C(Nc2ccccn2)c2ccc(C(F)(F)F)cc2)c1O (configuration not stated),.,.,.,.,127.8,.
O=C(NCC(=O)N(c1ccccc1)C(C(=O)NC1CCCC1)c1ccncc1)c1cccs1 (configuration not stated),.,.,.,.,.,.
COC(=O)c1nc(-c2ccc3c(n2)C(=O)C(N)=C(OC)C3=O)c(N)c(-c2ccc(OC)c(OC)c2O)c1C,.,.,.,64.4,.,.
Cn1nnnc1SCC(=O)N(C1CCCCC1)C1CCS(=O)(=O)C1 (configuration not stated),.,.,.,.,.,.
CCn1c(SCC(=O)N2c3ccccc3Sc3ccccc32)nnc1-c1ccco1,.,.,.,.,.,.
CN(C)C(=O)c1ccc(NC(=O)c2cccnc2)cc1,.,.,.,.,.,.
CC(Oc1ccccc1)C(=O)N(CCC1=CCCCC1)c1c(N)n(Cc2ccccc2)c(=O)[nH]c1=O (configuration not stated),.,23,.,.,.,.
COc1ccc(-c2nc(CN3CCC(C(=O)N4CCOCC4)CC3)c(C)o2)cc1C,.,.,57,.,.,.
N#Cc1ccc(C(=O)NC(=S)N2CCN(C=O)CC2)cc1,/,.,/,/,.,.
N#Cc1ccc(-c2nc3cc(Cl)ccc3c(=O)n2O)cc1,.,.,.,.,136,.
COc1ccc(Cl)cc1C(=O)CSc1nnnn1C1CCCC1,.,.,.,/,31.7,.
O=C(N1CCN(c2ccccc2)CC1)C(F)(F)C(F)F,.,.,51.6,.,.,.
CCC[C@H]1CN(c2ccccc2)C(=O)[C@@H]1CC(=O)Nc1ccc(Br)cc1,/,.,/,/,/,.
COc1ccc(S(=O)(=O)Nc2c(O)ccc3ccccc23)cc1OC,/,.,/,.,.,.
O=C1/C(=C\c2ccc3c(c2)OCO3)CCC/C1=C/c1ccc2c(c1)OCO2,.,.,.,.,.,.
COc1ccc(C(=O)NN=C2CCCC2)cc1OC,.,.,.,.,.,.
O=C(Nc1ccc(Cl)cc1C(=O)Nc1ccc(Br)cn1)c1ccco1,.,.,.,.,270,.
CSC(=S)N/N=C/c1ccccc1,.,.,.,.,257.1,.
Cn1c(SCC(=O)N2c3ccccc3Sc3ccc(Cl)cc32)nnc1-c1ccco1,.,.,.,/,36.2,.
SMILES,3CLpro inhibitor,BH1578 lux ind,VHR inh abs,BJeLR viability,PfHsp40 rescue,MazF activator
CSCCC(NC(=O)/C(=C/c1ccco1)NC(=O)c1ccco1)C(=O)O (configuration not stated),/,.,/,.,/,.
CCCn1c(O)c(N=NC(=O)CNC(=O)Cc2ccc(OC)cc2)c2ccccc21,.,439,.,.,.,.
COc1ccc(-c2sc3ccccc3c2C#CCO)cc1,.,.,.,.,31,.
COc1ccc(CCNC(=O)C(=O)NCC2OCCN2C(=O)c2ccc(Cl)cc2)cc1 (configuration not stated),.,.,.,.,.,.
Cc1ccc2[nH]c(=O)c(CN(Cc3ccco3)C(=O)N3CCOCC3)cc2c1,.,.,.,.,.,.
N/C(Cc1ccc(Cl)cc1Cl)=N\OC(=O)c1ccccc1F,.,.,.,.,155.8,.
O=c1c(Cl)c(N2CCCCC2)cnn1-c1nc2ccccc2[nH]1,.,/,.,.,.,.
CCOC(=O)c1sc(NC(=O)c2ccc(S(=O)(=O)N3CCCCCC3)cc2)nc1-c1ccccc1,.,.,.,.,49.6,.
Nc1ccc2c(c1)C(=O)c1ccccc1-2,/,.,/,.,.,.
CCOc1ccc(CCNC(=O)c2c(C)noc2C)cc1OCC,/,.,/,.,43.1,.
Cc1cc(SCC(=O)NCCN2C(=O)CSC2=O)nc2c(C)cccc12,.,.,.,.,37,.
Cc1ccc(NC(=O)CC2S/C(=N/N=C/C=C/c3ccccc3)NC2=O)cc1Cl (configuration not stated),.,.,.,.,.,55
